Data reported in PubChem BioAssay (Tox21).
Inconclusive results are not listed. The source made the active and inactive calls. Unless noted, calls come from the whole dose curve; as a rule, active = well fitted curve in the direction sought with a large enough effect in the repeat runs; inconclusive = weak or mixed curves; inactive = no such curve, though single readings can be large; an effect the other way counts as inactive or inconclusive. Non-standard residues stand in square brackets, D forms with d. Residues, ends and D or L forms follow the SMILES beside them. *: point of attachment. Sta = CC(C)C[C@H](N)[C@@H](O)CC(=O)O; Isovaleryl = CC(C)CC(=O)*

Tests used:
[1] = qHTS assay to test for compound auto fluorescence at 535 nm (green) in HEK293 cells (AID 720680)
[2] = qHTS assay to test for compound auto fluorescence at 460 nm (blue) in HEK293 cell free culture (AID 720681)
Summary of the method: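 Blue fluorescence (Ex 405/Em 460 nm, triamterene-equivalent) was read immediately after pin transfer of compound or DMSO into medium (DMEM, 10% FBS) without cells.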

[3] = qHTS assay to test for compound auto fluorescence at 535 nm (green) in HEK293 cell free culture (AID 720682)
Summary of the method: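 No cells present: wells hold DMEM supplemented with 10% FBS, into which compound or vehicle is pinned. Green emission is then recorded (485 nm excitation, 535 nm emission) and scaled to fluorescein.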

[4] = qHTS assay to test for compound auto fluorescence at 590 nm (red) in HEK293 cell free culture (AID 720683)
Summary of the method: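 Red-channel autofluorescence of compounds in culture medium (DMEM, 10% FBS), no cells, measured at 540/590 nm. Rose Bengal sodium is the reference fluorophore for equivalence.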

[5] = qHTS assay to test for compound auto fluorescence at 590 nm (red) in HepG2 cell free culture (AID 720684)
Summary of the method: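 Steps: dispense MEM/10% FBS medium, no cells; pin compound or DMSO vehicle; read red channel, Ex/Em 540/590 nm. Output given as Rose Bengal sodium equivalents.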

[6] = qHTS assay to test for compound auto fluorescence at 460 nm (blue) in HepG2 cell free culture (AID 720685)
Summary of the method: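 Compound (23 nL) or DMSO pinned into cell-free MEM with 10% FBS; blue fluorescence read at 405/460 nm excitation/emission, expressed as auto-fluorescence equivalency to triamterene.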

[7] = qHTS assay to test for compound auto fluorescence at 535 nm (green) in HepG2 cell free culture (AID 720686)
[8] = target: Glucocorticoid receptor (Homo sapiens) (UniProt P04150); assay: qHTS assay to identify small molecule agonists of the glucocorticoid receptor (GR) signaling pathway (AID 720691; active = well fitted activation curve with a large enough effect in the signal ratio in the repeat runs, not every such curve was filed as active; the % refers to the signal ratio)
Summary of the method: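 Agonist mode in a HeLa line carrying a GRE-controlled beta-lactamase reporter. Compounds act for 18 h at 37 C before a 2 h room-temperature FRET substrate step and fluorescence reading.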

[9] = target: Glucocorticoid receptor (Homo sapiens) (UniProt P04150); assay: qHTS assay to identify small molecule antagonists of the glucocorticoid receptor (GR) signaling pathway (AID 720692; active = well fitted inhibition curve with a large enough effect in the signal ratio in the repeat runs, not every such curve was filed as active; the % refers to the signal ratio)
Summary of the method: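 Cells plated, rested 4 h at 37 C/5% CO2; compounds in DMSO pin-transferred; dexamethasone added to 5 nM final; 18 h at 37 C; B/G FRET substrate added, 2 h room temperature; fluorescence measured.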

[10] = qHTS assay to identify small molecule antagonists of the glucocorticoid receptor (GR) signaling pathway - cell viability counter screen (AID 720693); note: nearly all actives have a fitted effect of over 55% in size
[11] = qHTS assay for identifying genotoxic compounds that show differential cytotoxicity against isogenic chicken DT40 cell lines with known DNA damage response pathways - wild type cell line (AID 743012); note: nearly all actives have a fitted effect of over 60% in size
Summary of the method: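 Cells (DT40 wild type, 300/well) are treated with DMSO-dissolved compounds after a ~0.5 h pre-incubation and kept 40 h at 37 C/5% CO2. Viability is then measured by CellTiter-Glo luminescence following 30 min at room temperature.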

[12] = qHTS assay for identifying genotoxic compounds that show differential cytotoxicity against isogenic chicken DT40 cell lines with known DNA damage response pathways - Rev3 mutant cell line (AID 743014); note: nearly all actives have a fitted effect of over 55% in size
[13] = qHTS assay for identifying genotoxic compounds that show differential cytotoxicity against isogenic chicken DT40 cell lines with known DNA damage response pathways - Rad54/Ku70 mutant cell line (AID 743015); note: nearly all actives have a fitted effect of over 60% in size
[14] = qHTS assay to identify small molecule antagonists of the androgen receptor (AR) signaling pathway - cell viability counter screen (AID 743033; note: nearly all actives have a fitted effect of over 45% in size)
[15] = qHTS assay to identify small molecule antagonists of the androgen receptor (AR) signaling pathway using the MDA cell line - cell viability counter screen (AID 743041; note: nearly all actives have a fitted effect of over 45% in size)
Summary of the method: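 Cells were plated at 3,000 per well and left 5 h. Compounds in DMSO were then pinned in, followed by R1881. After 16 h at 37C, CellTiter-Fluor fluorescence gave viability.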

[16] = qHTS assay to identify small molecule antagonists of the thyroid receptor (TR) signaling pathway - cell viability counter screen (AID 743064); note: nearly all actives have a fitted effect of over 50% in size
Summary of the method: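 Rat GH3 pituitary tumor cells stably expressing two TR response elements driving luciferase were plated, rested 4 h, then dosed with library compounds and T3 (1 nM final). After 23.5 h at 37 °C, CellTiter-Fluor was added for 30 min and fluorescence recorded.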

[17] = qHTS assay to test for compound auto fluorescence at 460 nm (blue) in HepG2 cells (AID 720687)
Summary of the method: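 Blue-channel autofluorescence (Ex/Em 405/460 nm, triamterene-equivalent) was measured after 1 hr compound exposure at 37 C, 5% CO2. Cells were HepG2, plated overnight at 37 C in MEM plus 10% FBS.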

[18] = target: Androgen receptor (Homo sapiens) (UniProt P10275); assay: qHTS assay to identify small molecule antagonists of the androgen receptor (AR) signaling pathway (AID 743035; active = well fitted inhibition curve with a large enough effect in the signal ratio in the repeat runs, not every such curve was filed as active; the % refers to the signal ratio)
Summary of the method: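 Antagonism is scored as loss of R1881-driven beta-lactamase reporter expression in HEK293 cells carrying the reporter under a UAS element, after 16 h co-treatment at 37C and a 2 h room-temperature FRET substrate read.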

[19] = target: Androgen receptor (Homo sapiens) (UniProt P10275); assay: qHTS assay to identify small molecule agonists of the androgen receptor (AR) signaling pathway using the MDA cell line (AID 743040; note: nearly all actives have a fitted effect of over 20% in size)
Summary of the method: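 Cells plated, 5 h at 37C/0% CO2; compound or DMSO pinned; 16 h at 37C; ONE-Glo added; luminescence measured after 30 min at room temperature. Reporter line: MDA-kb2 with MMTV-luciferase responsive to AR and GR.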

[20] = target: Androgen receptor (Homo sapiens) (UniProt P10275); assay: qHTS assay to identify small molecule antagonists of the androgen receptor (AR) signaling pathway using the MDA cell line (AID 743042; note: nearly all actives have a fitted effect of over 55% in size)
Summary of the method: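 Antagonist mode: compounds plus R1881 agonist added to MDA-kb2 AR-luc cells, incubated 16 h at 37C. Luciferase reporter luminescence quantified, with multiplexed CellTiter-Fluor readout for cell viability.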
% is set by controls: 0 for no effect and ±100 for the full control effect.

Androgen receptor (Homo sapiens), sequence (P10275 whole entry, looked up): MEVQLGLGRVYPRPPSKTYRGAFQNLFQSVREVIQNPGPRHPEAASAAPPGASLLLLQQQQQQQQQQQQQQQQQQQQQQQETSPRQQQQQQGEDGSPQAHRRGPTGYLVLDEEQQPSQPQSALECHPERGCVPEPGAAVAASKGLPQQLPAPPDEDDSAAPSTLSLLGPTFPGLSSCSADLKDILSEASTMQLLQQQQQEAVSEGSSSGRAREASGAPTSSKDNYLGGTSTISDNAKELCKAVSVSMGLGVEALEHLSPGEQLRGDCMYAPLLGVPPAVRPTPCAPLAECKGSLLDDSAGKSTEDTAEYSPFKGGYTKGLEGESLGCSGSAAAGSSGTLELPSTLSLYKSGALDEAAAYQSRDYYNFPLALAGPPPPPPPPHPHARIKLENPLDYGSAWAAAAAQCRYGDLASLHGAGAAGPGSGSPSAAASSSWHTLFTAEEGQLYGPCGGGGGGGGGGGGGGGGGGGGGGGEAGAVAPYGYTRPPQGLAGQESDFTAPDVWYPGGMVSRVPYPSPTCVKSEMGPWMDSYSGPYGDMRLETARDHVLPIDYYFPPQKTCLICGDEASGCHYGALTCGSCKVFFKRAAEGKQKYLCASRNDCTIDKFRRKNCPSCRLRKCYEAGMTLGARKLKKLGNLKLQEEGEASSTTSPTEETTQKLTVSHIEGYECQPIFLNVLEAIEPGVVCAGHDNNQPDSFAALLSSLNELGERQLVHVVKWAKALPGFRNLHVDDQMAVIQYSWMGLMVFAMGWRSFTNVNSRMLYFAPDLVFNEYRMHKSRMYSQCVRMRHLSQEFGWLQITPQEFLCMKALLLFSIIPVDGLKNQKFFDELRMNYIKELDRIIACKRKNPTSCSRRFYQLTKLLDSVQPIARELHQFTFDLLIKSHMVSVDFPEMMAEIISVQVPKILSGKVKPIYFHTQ
Glucocorticoid receptor (Homo sapiens), sequence (P04150 whole entry, looked up): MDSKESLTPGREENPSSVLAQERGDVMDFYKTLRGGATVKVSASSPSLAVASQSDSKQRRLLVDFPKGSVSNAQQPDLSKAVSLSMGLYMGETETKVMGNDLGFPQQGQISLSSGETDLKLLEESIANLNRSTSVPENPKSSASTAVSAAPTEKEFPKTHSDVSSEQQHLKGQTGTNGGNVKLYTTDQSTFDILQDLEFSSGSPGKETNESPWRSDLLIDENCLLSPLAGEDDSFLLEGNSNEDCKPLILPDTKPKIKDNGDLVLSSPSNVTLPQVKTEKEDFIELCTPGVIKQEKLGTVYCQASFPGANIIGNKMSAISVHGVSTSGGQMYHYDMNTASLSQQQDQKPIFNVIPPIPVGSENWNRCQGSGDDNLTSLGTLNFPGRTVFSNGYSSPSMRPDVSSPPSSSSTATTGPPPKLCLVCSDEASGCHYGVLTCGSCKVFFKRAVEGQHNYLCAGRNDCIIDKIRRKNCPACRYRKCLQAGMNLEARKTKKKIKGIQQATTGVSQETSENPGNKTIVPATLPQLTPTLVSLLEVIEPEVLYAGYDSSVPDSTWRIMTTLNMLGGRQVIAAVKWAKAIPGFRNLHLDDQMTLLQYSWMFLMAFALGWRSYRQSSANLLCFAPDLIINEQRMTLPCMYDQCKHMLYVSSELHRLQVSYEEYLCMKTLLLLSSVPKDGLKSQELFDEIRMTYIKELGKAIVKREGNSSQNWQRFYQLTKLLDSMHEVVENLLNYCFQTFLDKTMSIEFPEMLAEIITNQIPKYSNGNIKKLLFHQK

CCCCCCCCCCCCCCCC(=O)OC
inactive: fluorescence, % of fluorescein [1] -0.0119% [at 18.6 µM] | fluorescence, % of fluorescent control [2] -0.0484% [at 18.6 µM] | activity change [3] -0.0305% [at 18.6 µM] | fluorescence, % of fluorescent control [4] -0.033% [at 18.6 µM] | fluorescence, % of Rose Bengal [5] 0.0231% [at 18.6 µM] | fluorescence, % of fluorescent control [6] -0.0427% [at 18.6 µM] | fluorescence, % of fluorescein control [7] -0.0231% [at 18.6 µM] | Potency [8] | outcome [9] | outcome [10] | Potency [11] | Potency [12] | Potency [13] | outcome [14] | outcome [15] | Potency [16]

CCOc1ccccc1OCCN[C@H](C)Cc1ccc(OC)c(S(N)(=O)=O)c1
inactive: outcome [1] | outcome [2] | outcome [3] | outcome [4] | outcome [5] | outcome [6] | outcome [7] | outcome [17] | outcome [10] | Potency [11] | Potency [13] | outcome [14] | outcome [15] | Potency [16]

C/C(=N\O)c1ccc(OCC(=O)N2CCCCC2)cc1
inactive: outcome [1] | outcome [2] | outcome [3] | outcome [4] | outcome [5] | outcome [6] | outcome [7] | outcome [17] | outcome [10] | Potency [12] | Potency [13] | outcome [18] | outcome [19] | outcome [15] | outcome [20] | Potency [16]

C[C@@H]1CC[C@@]2(OC1)O[C@H]1C[C@H]3[C@@H]4CC[C@H]5C[C@@H](O)CC[C@]5(C)[C@H]4CC(=O)[C@]3(C)[C@H]1[C@@H]2C
inactive: fluorescence, % of fluorescein [1] -0.0442% [at 18.6 µM] | fluorescence, % of fluorescent control [2] 0.012% [at 18.6 µM] | activity change [3] -0.0372% [at 18.6 µM] | fluorescence, % of fluorescent control [4] 0.195% [at 18.6 µM] | fluorescence, % of Rose Bengal [5] 0.0999% [at 18.6 µM] | fluorescence, % of fluorescent control [6] 0.0653% [at 18.6 µM] | fluorescence, % of fluorescein control [7] 0.0232% [at 18.6 µM] | fluorescence, % of fluorescent control [17] -0.13% [at 18.6 µM] | Potency [11] | Potency [12] | Potency [13] | outcome [15] | Potency [16]

CCCCc1ccc(Cl)cc1
inactive: outcome [1] | outcome [2] | outcome [3] | outcome [4] | outcome [5] | outcome [6] | outcome [7] | outcome [17] | Potency [11] | Potency [12] | Potency [13] | outcome [14] | outcome [15] | Potency [16]

N[C@H]1C(O)O[C@H](CO)[C@@H](O)[C@@H]1O (stereo not given in full)
inactive: outcome [1] | outcome [2] | outcome [3] | outcome [4] | outcome [5] | outcome [6] | outcome [7] | outcome [17] | Potency [11] | Potency [12] | Potency [13] | outcome [14] | outcome [18] | outcome [19] | outcome [15] | outcome [20] | Potency [16]

CN(C)c1ccncc1
inactive: outcome [1] | outcome [2] | outcome [3] | outcome [4] | outcome [5] | outcome [6] | outcome [7] | outcome [17] | outcome [10] | outcome [14] | outcome [15] | Potency [16]

CC(C)CC(=O)N[C@H](C(=O)N[C@H](C(=O)N[C@@H](CC(C)C)[C@@H](O)CC(=O)N[C@@H](C)C(=O)N[C@@H](CC(C)C)[C@@H](O)CC(=O)O)C(C)C)C(C)C (Isovaleryl-VV[Sta]A[Sta]-OH)
inactive: outcome [1] | outcome [2] | outcome [3] | outcome [4] | outcome [5] | outcome [6] | outcome [7] | outcome [17] | outcome [10] | Potency [11] | Potency [13] | outcome [15] | Potency [16]
